KCNQ2 inh = inhibitors of rat KCNQ2 potassium channel. B-score at 10 µM. actives 1.1% (n = 310,000). O88943. AID 2156. CHO-K1 KCNQ2, FluxOR thallium flux, 20 min; hits give low values;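 active means fluorescence ratio B-score at most minus 3 library SDs, with starting brightness B-score within 2 library SDs, cut at about -5.5 in these data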
Target sequence (O88943 whole entry, looked up): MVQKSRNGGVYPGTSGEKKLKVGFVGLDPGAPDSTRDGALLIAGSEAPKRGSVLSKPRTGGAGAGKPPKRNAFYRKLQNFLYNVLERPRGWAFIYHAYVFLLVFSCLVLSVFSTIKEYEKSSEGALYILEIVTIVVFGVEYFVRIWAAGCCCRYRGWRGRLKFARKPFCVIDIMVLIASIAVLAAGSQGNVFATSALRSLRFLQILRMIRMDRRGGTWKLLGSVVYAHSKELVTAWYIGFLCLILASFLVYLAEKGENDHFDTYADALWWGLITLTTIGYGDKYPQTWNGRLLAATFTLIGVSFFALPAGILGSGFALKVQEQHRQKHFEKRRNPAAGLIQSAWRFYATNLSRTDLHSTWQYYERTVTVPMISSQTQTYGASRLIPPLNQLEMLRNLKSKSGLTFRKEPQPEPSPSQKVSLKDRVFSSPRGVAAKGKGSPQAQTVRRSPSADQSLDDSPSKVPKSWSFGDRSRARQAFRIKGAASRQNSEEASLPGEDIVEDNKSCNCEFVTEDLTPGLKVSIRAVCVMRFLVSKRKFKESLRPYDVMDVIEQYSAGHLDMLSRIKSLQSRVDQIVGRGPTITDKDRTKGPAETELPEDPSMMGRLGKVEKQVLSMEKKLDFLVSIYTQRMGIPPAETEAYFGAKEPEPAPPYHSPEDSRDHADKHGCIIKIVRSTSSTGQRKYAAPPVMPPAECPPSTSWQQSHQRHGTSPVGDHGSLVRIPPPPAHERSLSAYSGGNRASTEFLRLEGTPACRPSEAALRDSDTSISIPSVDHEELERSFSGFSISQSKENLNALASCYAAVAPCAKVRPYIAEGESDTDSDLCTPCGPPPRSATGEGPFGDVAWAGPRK
KCNQ2 enhance = enhances the rat KCNQ2 potassium channel | O88943 | actives 0.54% (n = 310,000) | CHO-K1 KCNQ2, FluxOR thallium flux fluorescence; hits give high values | B-score at 10 µM;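 active means fluorescence ratio B-score at least 3 SD of library B-scores, with initial fluorescence B-score within 3 of them, cut at about 5.3 in these data; same plate scores as AID 2156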;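 further: B-score of peak minus minimum over baseline fluorescence ratio after K+ and Tl+ stimulus; positive B-score means potentiation of KCNQ2 with more thallium influx and brighter signal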
Numbers without * were called inactive; i = inactive; nt = no result shown. In the library only some 1.6% were active in any assay of this set; here they are far more common.

SMILES | KCNQ2 inh | KCNQ2 enhance
CNC(=O)c1sc(N2N=C3/C(=C/c4ccccc4)CCCC3C2c2ccccc2)nc1C (configuration not stated) | -6.11* | -6.11
Cc1ccc(-c2cnc(C3CC3)o2)cc1S(=O)(=O)Nc1ccccc1 | i | nt
Oc1ccc(/C=N/Nc2nn3cnnc3c3ccccc23)cc1 | i | 2.19
O=C(C(Cc1ccccc1)n1cccc1)N1CCN(c2cccc(Cl)c2)CC1 (configuration not stated) | -5.78* | -5.78
O=C(/C=C/c1ccccc1)c1ccc2c(c1)OCO2 | i | nt
CCOC(=O)CC(=O)Nc1ccsc1C(N)=O | i | 0.01
N#C/C(=C\c1ccc([N+](=O)[O-])cc1)C(=O)NCCCn1ccnc1 | -5.62* | -5.62
CC1CCC(NC(=O)C(Cc2ccccc2)n2cccc2)CC1 (configuration not stated) | -5.82* | -5.82
COc1ccc(S(=O)(=O)CCc2nc3ccccc3s2)cc1 | i | nt
CCc1ccc2c(c1)c(N=NC1=NC(=O)CS1)c(O)n2C | i | 5.85*
CCn1c(SCC(=O)c2ccc(Cl)cc2)nnc1-c1cccs1 | i | 0.11
COC(=O)c1c(NC(=O)CN2C(=O)NC3(CCC(C(C)(C)C)CC3)C2=O)sc2c1CCCCC2 (configuration not stated) | i | nt
Cc1c(NC2=NC3(CCCCC3)Cc3ccccc32)c(=O)n(-c2ccccc2)n1C | i | 0.57
Clc1ccc(OCCOCCN2CCc3ccccc3C2)c(Cl)c1 | i | nt
Cc1nc(C)n(C(C)CNC(=O)c2cccc(Br)c2)n1 (configuration not stated) | i | 0.12
Cc1cc(N2CCOCC2)ccc1/C=C\[N+](=O)[O-] | -7.06* | -7.06
COc1ccc(S(=O)(=O)N2CCCC2)cc1C(C)C | -6.94* | -6.94
CCOc1ccc(-n2cc(-c3ccccc3)c3c(=O)[nH]cnc32)cc1 | i | 0.58
O=C1C2ON(c3ccccc3)C(c3cccnc3)C2C(=O)N1Cc1ccccc1 (configuration not stated) | i | nt
CCCc1[nH]c2ccc(C#N)cc2c1CCC | i | 2.15
COc1cc2c(cc1OC)CN(C(=O)c1oc3ccccc3c1C)CC2 | i | nt
Cc1cc(C)cc(NC(=O)C(OC(=O)C2=COCCO2)c2ccccc2)c1 (configuration not stated) | -6.63* | -6.63
COc1ccccc1CNn1c(-c2cccc(C)c2)nc2ccccc2c1=O | -7.58* | -7.58
Cc1ccc(N(C(=O)Cc2cccs2)C(C(=O)NC2CCCCC2)c2ccccn2)cc1C (configuration not stated) | -6.2* | -6.2
CC(c1ccccc1)N(CCC(c1ccccc1)C1CCOC(C)(C)C1)C(=O)c1ccco1 (configuration not stated) | i | nt
SMILES | KCNQ2 inh | KCNQ2 enhance
O=C(CC1Oc2ccccc2NC1=O)NCCCN1CCCC1=O (configuration not stated) | i | nt
CC1=CC(C)(C)N2C(=O)C3(SCC(=O)N3c3ccc(F)cc3)c3cc(C)cc1c32 (configuration not stated) | -6.04* | -6.04
COc1ccc(CCNC(=O)COc2ncnc3cc([N+](=O)[O-])ccc23)cc1 | i | 0.02
Cc1cccc(-n2cc(-c3ccccc3)c3c(N4CCOCC4)ncnc32)c1 | -6.67* | -6.67
COc1cccc(C2=Nn3c(nnc3-c3ccccc3O)SC2)c1 | i | nt
COc1ccc(S(=O)(=O)N2CCc3ccccc32)cc1C(=O)O | i | nt
CCCC(=O)Nc1cc(OC)c(NC(=O)NC2CCCCC2)cc1OC | i | 0.57
CCOC(=O)C1=C(C)N(C)C(=O)NC1c1c(OC)ccc2ccccc12 (configuration not stated) | i | nt
COc1ccc(N(CC(=O)N/N=C/c2ccc(OC3CSC3)cc2)S(=O)(=O)c2ccccc2)cc1 | i | nt
Cc1[nH]n(-c2ccccc2)c(=O)c1C(=O)c1ccccc1 | i | nt
O=C(NCC(=O)N1CCCC(C(F)(F)F)C1)c1ccc(Oc2ccccc2)cc1 (configuration not stated) | i | 1.36
Cc1ccc(-c2cc(C(=O)N3CCN(c4ccc(F)cc4)CC3)c3ccccc3n2)o1 | -6.03* | -6.03
O=C(CSc1nc2ccccc2s1)N1c2ccccc2Sc2ccc(Cl)cc21 | i | nt
CCc1nc2oc3cc(OC)ccc3c(=O)c2c(=O)n1Cc1ccccc1 | i | nt
COc1ccc(Cl)cc1Nc1ncnc2sc(C)c(S(=O)(=O)N3CCC(C)CC3)c12 | -6.69* | -6.69
O=C(Nc1nc(-c2ccccc2)cs1)c1ccc(N2CCOCC2)c([N+](=O)[O-])c1 | -7.8* | -7.8
COC(=O)c1sc(N)c(C(=O)OC)c1COC(=O)CCNS(=O)(=O)c1ccc(C)cc1 | i | 0.79
CC(C)c1nc2sc3c(=O)[nH]c(=S)[nH]c3c2c2c1CCC2 | i | 4.52
O=C(CN1CCOCC1)Nc1nc2ccc([N+](=O)[O-])cc2s1 | i | 2.26
CC(c1cccs1)N(C(=O)Nc1ccccc1)C1CCCCC1 (configuration not stated) | -5.86* | -5.86
Cc1ccc(-n2c(SCC(N)=O)nc3c(c2=O)C2(CCCC2)Cc2ccccc2-3)cc1 | -5.61* | -5.61
Cc1cc(Cl)ccc1OCC(=O)N1CCCN(C(=O)COc2ccc(Cl)cc2C)CC1 | i | nt
COC(=O)c1sccc1NC(=O)c1c(C)c(-c2cccc(Cl)c2)nc2ccccc12 | -5.74* | -5.74
CCS(=O)(=O)c1ccc(N=Nc2ccc(O)c3ncccc23)c(OC)c1 | i | 0.63
O=C(Nc1cc(S(=O)(=O)N2CCOCC2)ccc1N1CCCC1)c1ccc2c(c1)S(=O)(=O)c1ccccc1C2=O | -5.86* | -5.86
SMILES | KCNQ2 inh | KCNQ2 enhance
COc1ccc(N=C2NC(=O)CS2)c([N+](=O)[O-])c1 | i | 1.55
O=C(NC(=S)Nc1nc2ccccc2s1)c1ccco1 | i | 8.1*
CN1CCN(CC(O)COC(c2ccc(Cl)cc2)c2ccc(Cl)cc2)CC1 (configuration not stated) | i | 0.05
CCOC(=O)C1CCN(C(c2cc3c(C)ccc(C)c3[nH]c2=O)c2nnnn2C2CCCCC2)CC1 (configuration not stated) | i | nt
N#CC1(NC(=O)COC(=O)c2cc(=O)[nH]c3ccccc23)CCCCC1 | i | nt
COc1ccccc1N1CCN(C(=O)CSc2ccccc2)CC1 | i | nt
Cc1ccc(NC(=O)c2sccc2SCc2cccc(C(F)(F)F)c2)cc1 | -6.81* | -6.81
CC1=Nc2ccccc2/C1=C/c1nc(-c2ccc(C)s2)oc1O | i | nt
COc1cc(NC(=O)c2cc(C)nc3ccccc23)cc(OC)c1OC | i | nt
CNC(=O)c1cc2cc(OC)ccc2oc1=N | i | 1.15
O=C(NC1CCCCC1)C1CC=CCC1C(=O)OCC(Cl)=C(Cl)Cl (configuration not stated) | -5.55* | -5.55
CC[C@@H]1CC=C[C@H]2[C@H]1C(=O)N(Cc1ccccc1)[C@H]2c1ccc(C(F)(F)F)cc1 | i | nt
COc1ccccc1OCCCCOc1ccccc1C(C)=O | i | 0.77
CCOC(=O)c1c(-c2ccc(C)o2)csc1NC(=O)COC(=O)c1cccs1 | -5.99* | -5.99
Oc1c(Br)cc(Br)cc1C=NCc1ccccc1 | i | nt
CC(C)Oc1cc(C(=O)NC2CCCCC2)c2ccccc2n1 | -6.03* | -6.03
COCc1ccc(C(=O)N2CCCC(Nc3ccc(C(C)C)cc3)C2)s1 (configuration not stated) | i | nt

High-throughput results from PubChem BioAssay.
